According to PubChem BioAssay AID1626 (SRMLSC, 2009):
Hit rate of the full screen: of about 220,000 compounds, about 2,000 (0.91%) were called active. Not shown: some 2% with an inconclusive outcome. Not all results are given here. Entries with a potency or affinity are not part of this list. A number with no mark means an inactive call. Rule as the data show it: inconclusive = inhibition above about 80% without an active follow-up result; inactive = below that; test concentration not stated here.

assay: M. tuberculosis H37Rv growth inhibitors, H37Rv strain (AID 1626); details: hits give high values, concentration not given here;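 also: bacteria incubated seven days before Alamar blue readout; 0% = bacteria only wells and 100% = bacteria with antibiotic wells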

SMILES | inhibition [%]
O=C(c1ccc2c3c(cccc13)CC2)C1CCCN(Cc2ncc[nH]2)C1 (centres undefined) | -5.62
O=C(c1ccc2c3c(cccc13)CC2)C1CCCN(Cc2ccncc2)C1 (centres undefined) | 3.23
O=C(N/N=C1\CC2CC=CC12)c1ccc(Br)cc1 (centres undefined) | -7.43
Cc1ccc2cc(CN(CC3CCCO3)S(=O)(=O)c3ccc4c(c3)OCCO4)c(=O)[nH]c2c1C (centres undefined) | 9.1
Nc1n[nH]c(N)c1N=Nc1cccc(F)c1 | 0.51
COC(=O)c1ccccc1N=Nc1c(N)n[nH]c1N | -10.6
Nc1n[nH]c(N)c1N=Nc1ccc(Cl)cc1 | 1.65
Cc1ccc(-c2[nH]nc(N)c2N=Nc2cccc(Cl)c2C)cc1 | 0.18
CCn1cc(C2=NC(C(C)C)CO2)c2ccccc21 (centres undefined) | 5.08
CCOc1ccc(OCC)c(NC(=O)Nc2ccc3c(c2)N(C)C(=O)CS3)c1 | 1.8
O=C(O)c1cc(NC(=O)C2CCCO2)cc(NC(=O)C2CCCO2)c1 (centres undefined) | -1.59
CC1(C)CC(=O)C(/C=N/n2c(C(F)(F)F)nc3ccccc3c2=O)=C(O)C1 | 13.1
O=C(CSc1nnc(-c2ccccc2F)n1C1CCCCC1)N1CCCC1 | -3.16
OC(COCc1ccc(Cl)cc1)CN1CCN(c2ccccn2)CC1 (centres undefined) | 6.32
OC(CN1CCN(c2ccccn2)CC1)Cn1c2ccccc2c2ccccc21 (centres undefined) | 34.8
OC(COC(c1ccccc1)c1ccccc1)CN1CCN(c2ccccn2)CC1 (centres undefined) | 3.57
Cc1cc(C)c(OCC(O)CN2CCN(c3ccccn3)CC2)c(C)c1 (centres undefined) | -4.16
CC(C)C1=C2CCCCC2NC(=O)N1 (centres undefined) | -3.19
O=C(CN1CCSC1=NCc1ccccc1)c1ccccc1 | 0.24
N#Cc1ccc(-c2ccccc2)nc1SCC(=O)c1cccc(Cl)c1 | 12.6

SMILES | inhibition [%]
Cc1ccc(C(=O)CSc2nc(-c3ccccc3)ccc2C#N)cc1 | 4.37
Cc1nc(SCC(=O)c2cc3ccccc3oc2=O)c(C#N)c(C)c1C(=O)Nc1ccccc1 | 1.89
Cc1nc(SCC(=O)OCc2ccccc2)c(C#N)c(-c2ccccc2)c1C(=O)Nc1ccccc1 | 1.59
CCCCNC(=O)c1[nH]c(C)c(C(C)=O)c1C | -1.66
O=C(O)c1ccc(N/N=C/c2cc3ccccc3nc2Cl)cc1 | 7.73
Cc1ccc(C(NC(=O)/C=C\c2ccc3c(c2)OCO3)C(=O)Nc2ccc3c(c2)OCO3)cc1 (centres undefined) | 61.7
CC(=O)NCC(=O)N(C)C(C(=O)Nc1ccc2c(c1)OCCO2)c1ccc(C)cc1 (centres undefined) | 2.18
Cc1c(Cl)ccc2c(C(N)=O)cc(-c3ccccn3)nc12 | 3.8
CC(C)n1nc(C(=O)Oc2ccc(Cl)cc2)c2ccccc2c1=O | 9.19
Clc1ccc2c(c1)C(c1ccccc1Cl)=NCc1nnc(Br)n1-2 | -0.77
CN1CCN(Cc2nnc3n2-c2ccc(Cl)cc2C(c2ccccc2)=NC3)CC1 | -4.71
O=C(CN1C(=O)NC2(CCCCC2)C1=O)NC1CCCc2ccccc21 (centres undefined) | -2.8
CN(CC(=O)N1CCN(c2ccc(F)cc2)CC1)S(=O)(=O)c1ccc(F)cc1 | -7.27
CC(=O)c1cccc(NC(=O)Cn2cc3c(n2)CCCC3)c1 | -1.86
CC(=O)Nc1ccc(NC(=O)Cn2cc3c(n2)CCCC3)cc1 | -8.53
CCOc1ccc(NC(=O)Nc2cccnc2)cc1 | 16.1
O=C(O)CSc1ncnc2c1oc1ccccc12 | -5.38
NC(=O)CSc1ncnc2c1oc1ccccc12 | 7.24
COc1ccc(Cc2nnc(NC(=O)c3cccc([N+](=O)[O-])c3)s2)cc1 | 1.81
CCCCNC(=O)c1ccc(Cn2c(=S)[nH]c3c([nH]c4ccc(OC)cc43)c2=O)cc1 | -1.23

SMILES | inhibition [%]
O=c1[nH]c(CN2CCOCC2)nc2ccccc12 | -6.66
N#Cc1ccc(COC(=O)c2ccc3c(=O)[nH]c(CN4CCOCC4)nc3c2)cc1 | -4.45
O=C(c1ccc2c(c1)OCO2)C1CCCN(C(=O)c2cnn(Cc3ccccc3)c2)C1 (centres undefined) | 5.07
O=C(O)c1cc2c(s1)-c1ccccc1OC2 | -9.86
CS(=O)(=O)N1CCN(c2ccccc2NC(=O)c2ccc(-c3ccc(Cl)cc3Cl)o2)CC1 | -2.89
Cc1ccccc1NC(=O)c1ccc(-c2ccc(Cl)cc2Cl)o1 | 66.1
Cc1c(NC(=O)c2cc3c(s2)-c2ccccc2OC3)cccc1[N+](=O)[O-] | 1.27
Cc1cccc(-c2c3c(=O)n(C)c(=O)n(C)c3cn2CCO)c1 | 0.58
CCOC(=O)/C(C#N)=C1/C=C(C)NC(c2ccccc2O)=N1 | -1.53
C=CCNC(=O)COC(=O)CCC(=O)c1cccs1 | -6.43
CCC1=C(OC(=O)N(CC)CC)N2C(=O)OC(=NCc3ccccc3)[C@]2(C)[C@H]2C1=CC[C@H]1C(=O)N(CC(=O)OC)C(=O)[C@H]12 | 6.67
COc1ccccc1-c1nc(C#N)c(N2CCN(c3ccccc3)CC2)o1 | 0.35
O=C(NCCN1CCN(c2cccc(Cl)c2)CC1)c1ccc(CSc2nc3ccncc3[nH]2)cc1 | 12.1
COc1ccc(Cl)cc1N(CC(=O)N/N=C/c1ccc(OC(C)C)cc1)S(=O)(=O)c1ccc(C)c([N+](=O)[O-])c1 | 2.6
CC1CCCC(NC(=O)COC(=O)Cc2ccccc2)C1C (centres undefined) | -10.6
CC1CCCC(NC(=O)COC(=O)COc2ccccc2Cl)C1C (centres undefined) | -6.56
NC(=O)COC(=O)c1sc2ccccc2c1Cl | 59.5
NC(=O)NC(=O)COC(=O)c1sc2ccccc2c1Cl | -8.02
O=C(NCc1ccccc1F)Nc1ccc([N+](=O)[O-])cc1 | -8.88
